The values that follow come from the supplement of paper PMC9262897, “Low-cost anti-mycobacterial drug discovery using engineered E. coli” (Nature Communications, 2022).

Structures can show the parent of a compound that is named as a salt. ± gives the standard deviation of the averaged measurements.

The subject of the first assay is E. coli TESEC Mtb DapB. Kind of assay: growth (OD600 after 10 h); higher = more growth (less inhibition). Conditions: arabinose induction (level): High; compound 0.1 mM; raw OD600 reference: median of DMSO wells […], cell-free background 0.041. On the procedure: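 TESEC E. coli strains in which the native enzyme is deleted and replaced by arabinose-inducible Mtb Asd, DapB, CysH or TrpD, each grown in its selective medium. Strains were screened against the Prestwick library at 0.1 mM and 1% DMSO in 384-well format at low and high arabinose induction. Growth is read as OD600 after 10 h in triplicate.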
`CCOc1nc2cccc(C(=O)O)c2n1Cc1ccc(-c2ccccc2-c2nnn[nH]2)cc1` [Candesartan] registered a growth of 0.197 ± 0.0041.

As to `N#Cc1cc(NC(=O)C(=O)O)c(Cl)c(NC(=O)C(=O)O)c1` [Lodoxamide], the growth was determined as 0.222 ± 0.018.

As for `CN1CCCN=C1/C=C/c1cccs1` [Pyrantel tartrate], the growth turned out to be 0.197 ± 0.0092.

`NCCCC[C@H](N[C@@H](CCc1ccccc1)C(=O)O)C(=O)N1CCC[C@H]1C(=O)O` [Lisinopril] came in with a growth of 0.212 ± 0.0046.

`CCCC(CCC)C(=O)O` [Valproic acid] gave a growth of 0.202 ± 0.011.

Consider `CC(=O)Nc1nnc(S(N)(=O)=O)s1` [Acetazolamide], for which the growth worked out at 0.211 ± 0.015.

As to `C[C@H](N[C@@H](CCc1ccccc1)C(=O)O)C(=O)N1CCC[C@H]1C(=O)O` [Enalaprilat dihydrate], the growth was determined as 0.21 ± 0.013.

On to `N=C(N)NCc1cccc(I)c1` [Iobenguane sulfate], for which the growth was 0.188 ± 0.0051.

For the molecule `CCC[C@@H]1C[C@@H](C(=O)N[C@@H]([C@H]2O[C@H](SC)[C@H](O)[C@@H](O)[C@H]2O)[C@@H](C)O)N(C)C1` [Lincomycin hydrochloride], the growth stood at 0.172 ± 0.03.

As to `c1cnc(N2CCN(Cc3ccc4c(c3)OCO4)CC2)nc1` [Piribedil hydrochloride], the growth is 0.178 ± 0.01.

`CN(C)CCn1nnnc1SCC1=C(C(=O)O)N2C(=O)[C@@H](NC(=O)Cc3csc(N)n3)[C@H]2SC1` [Cefotiam hydrochloride] showed a growth of 0.218 ± 0.018.

`OCCN1CCN(CCCN2c3ccccc3C=Cc3ccccc32)CC1` [Opipramol dihydrochloride] displayed a growth of 0.199 ± 0.027.

On to `CCCCN1CCCCC1C(=O)Nc1c(C)cccc1C` (stereo not given) [Bupivacaine hydrochloride], for which the growth came to 0.187 ± 0.013.

Take `CS(=O)(=O)OCCCCOS(C)(=O)=O` [Busulfan]: the growth turned out to be 0.209 ± 0.0074.

Molecule `CC(C)(Oc1ccc(C2CC2(Cl)Cl)cc1)C(=O)O` (stereo not given) [Ciprofibrate] came in with a growth of 0.203 ± 0.018.

Consider `CNCC(O)c1ccc(OC(=O)C(C)(C)C)c(OC(=O)C(C)(C)C)c1` (stereo not given) [Dipivefrin hydrochloride], for which the growth came to 0.188 ± 0.023.

For `C[C@H](Cc1cc2c(c(C(N)=O)c1)N(CCCO)CC2)NCCOc1ccccc1OCC(F)(F)F` [Silodosin], the growth was 0.201 ± 0.02.

For the molecule `CN(C)CCCN1c2ccccc2Sc2ccc(C(F)(F)F)cc21` [Triflupromazine hydrochloride], the growth came to 0.0483 ± 0.00081.

With `O=C1CC[C@@H](C(=O)N2CSC[C@H]2C(=O)O)N1` [Pidotimod], the growth came out at 0.191 ± 0.013.

On to `COc1ccnc(C[S+]([O-])c2nc3cc(OC(F)F)ccc3[nH]2)c1OC` (stereo not given) [Pantoprazole sodium], for which the growth came to 0.189 ± 0.0071.

The assay is the same for the next values; noted with them: arabinose induction (level): Low; compound 0.1 mM; raw OD600 reference: median of DMSO wells 0.227, cell-free background 0.041.
As to `CCOc1nc2cccc(C(=O)O)c2n1Cc1ccc(-c2ccccc2-c2nnn[nH]2)cc1` [Candesartan], the growth was determined as 0.205 ± 0.024.

Turning to `N#Cc1cc(NC(=O)C(=O)O)c(Cl)c(NC(=O)C(=O)O)c1` [Lodoxamide], the growth was 0.235 ± 0.03.

Molecule `CN1CCCN=C1/C=C/c1cccs1` [Pyrantel tartrate] registered a growth of 0.249 ± 0.046.

In the case of `NCCCC[C@H](N[C@@H](CCc1ccccc1)C(=O)O)C(=O)N1CCC[C@H]1C(=O)O` [Lisinopril], the growth worked out at 0.316 ± 0.057.

With `CCCC(CCC)C(=O)O` [Valproic acid], the growth came to 0.246 ± 0.0077.

For the molecule `CC(=O)Nc1nnc(S(N)(=O)=O)s1` [Acetazolamide], the growth came to 0.253 ± 0.077.

With `C[C@H](N[C@@H](CCc1ccccc1)C(=O)O)C(=O)N1CCC[C@H]1C(=O)O` [Enalaprilat dihydrate], the growth was determined as 0.216 ± 0.022.

With `N=C(N)NCc1cccc(I)c1` [Iobenguane sulfate], the growth turned out to be 0.265 ± 0.04.

Regarding `CCC[C@@H]1C[C@@H](C(=O)N[C@@H]([C@H]2O[C@H](SC)[C@H](O)[C@@H](O)[C@H]2O)[C@@H](C)O)N(C)C1` [Lincomycin hydrochloride], the growth turned out to be 0.179 ± 0.043.

For the molecule `c1cnc(N2CCN(Cc3ccc4c(c3)OCO4)CC2)nc1` [Piribedil hydrochloride], the growth is 0.202 ± 0.013.

Regarding `CN(C)CCn1nnnc1SCC1=C(C(=O)O)N2C(=O)[C@@H](NC(=O)Cc3csc(N)n3)[C@H]2SC1` [Cefotiam hydrochloride], the growth was found to be 0.195 ± 0.019.

In turn, `OCCN1CCN(CCCN2c3ccccc3C=Cc3ccccc32)CC1` [Opipramol dihydrochloride] registered a growth of 0.218 ± 0.04.

Molecule `CCCCN1CCCCC1C(=O)Nc1c(C)cccc1C` (stereo not given) [Bupivacaine hydrochloride] gave a growth of 0.266 ± 0.047.

The molecule `CS(=O)(=O)OCCCCOS(C)(=O)=O` [Busulfan] had a growth of 0.286 ± 0.024.

In the case of `CC(C)(Oc1ccc(C2CC2(Cl)Cl)cc1)C(=O)O` (stereo not given) [Ciprofibrate], the growth is 0.207 ± 0.012.

With `CNCC(O)c1ccc(OC(=O)C(C)(C)C)c(OC(=O)C(C)(C)C)c1` (stereo not given) [Dipivefrin hydrochloride], the growth was 0.167 ± 0.0099.

In the case of `C[C@H](Cc1cc2c(c(C(N)=O)c1)N(CCCO)CC2)NCCOc1ccccc1OCC(F)(F)F` [Silodosin], the growth was 0.206 ± 0.033.

As to `CN(C)CCCN1c2ccccc2Sc2ccc(C(F)(F)F)cc21` [Triflupromazine hydrochloride], the growth was 0.211 ± 0.15.

Regarding `O=C1CC[C@@H](C(=O)N2CSC[C@H]2C(=O)O)N1` [Pidotimod], the growth was found to be 0.235 ± 0.037.

`COc1ccnc(C[S+]([O-])c2nc3cc(OC(F)F)ccc3[nH]2)c1OC` (stereo not given) [Pantoprazole sodium] showed a growth of 0.194 ± 0.018.
